High-throughput results deposited in PubChem by National Center for Advancing Translational Sciences (NCATS).
HCMV antiviral: human cytomegalovirus inhibition. activity change, negative = inhibition, % at 57.5 µM. HFF cells, HCMV-luciferase reporter, 72 h; hits give low values. 410,000 tested, 4.5% active; in the data active = activity change below about -60%; inconclusive = no clear call, values can overlap the other calls; inactive = above about -39%; also: % is scaled to controls: 0 for no effect and ±100 for the full control effect
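After 16 h attachment at 37C, HFF cells received test compound and HCMV-luciferase (1 PFU/cell); reporter luminescence read 72 h later, data normalized against buffer-only and known inhibitor Salinomycin.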
HCV inh: inhibitors of hepatitis C virus infection. Huh7.5.1 HCVcc-Cre infection, luciferase reporter, 44 h. Potency, µM (series often up to 41.8 µM), for inactives: at the highest dose activity change, negative = inhibition, most hits filed as inhibitors. 340,000 tested, 3.4% active; also: potency is read from the fitted curve at half-maximal effect; % is scaled to controls: 0 for no effect and ±100 for the full control effect
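Compounds are dispensed onto cells plated 4 h earlier at 1,000 per well, with HCVcc-Cre virus (about 0.5 moi) added next. Following 44 h of culture, luminescent signal is measured for 15 sec after 15 min with substrate at room temperature.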
CHX counter: counter-screen hit for Shiga toxin inhibitors, cycloheximide; cell reporter, cycloheximide protein synthesis inhibition counterscreen; 300,000 tested, 12% active; max response, %; AID 2314; in the data active = max response mostly above about 13%, no sharp cut-off; inactive = mostly below about 14%; also: read at 38.3 µM for the half of the compounds with a filed dose; 0% is about no effect
Pf growth 48h: inhibits P. falciparum growth in the first generation, 48 h; P. falciparum luciferase growth in erythrocytes, 48 h; Potency, µM (doses to about 28.7 µM), for the others: top-dose activity change, negative = inhibition, actives largely listed as inhibitors; 310,000 tested, 5.9% active; also: potency is read from the fitted curve at half-maximal effect; % is scaled to controls: 0 for no effect and ±100 for the full control effect
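Here the parasites carry a stable luciferase gene and grow inside erythrocytes in Albumax-based RPMI medium with compound for one erythrocytic cycle. Activity is scored as loss of luminescent signal.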
Pf growth 96h: P. falciparum growth inhibition at 96 hours. Potency, µM (titrated, usually from 28.7 µM), inactives show at the highest dose activity change, negative = inhibition, usual class: inhibitors. AID 504834. 320,000 tested, 6.9% active. P. falciparum luciferase reporter growth, 96 h; also: potency is read from the fitted curve at half-maximal effect; % is scaled to controls: 0 for no effect and ±100 for the full control effect
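Two parasite generations (96 h, 37 C, 5% CO2) of compound exposure in infected erythrocytes (0.05% parasitemia, 2% hematocrit). Luciferase-reporter P. falciparum; decreased luminescence indicates inhibited growth, aimed at apicoplast-acting delayed death.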
Shiga toxin inh: inhibitors of Shiga toxin in Vero cells; AID 2315; 290,000 tested, 9.2% active; inhibition, % at 38.7 µM; Vero cells, Shiga toxin protein synthesis inhibition reporter; in the data active = inhibition mostly above about 28%, no sharp cut-off; inactive = mostly below about 43%; also: 0% is about no effect
Numbers without * were called inactive; i = inactive; ? = inconclusive; · = no result shown; ! = not confirmed by another sample; [ ] = dose if it differs, or a comment. Compounds with a hit are over-represented: about 21% of the library has one in this group of screens. Unless noted, calls follow the shape of the dose curve; as a rule, active = well fitted inhibition curve with a large enough effect; inconclusive = small, poorly fitted or top-dose-only effect, or another doubt; inactive = no such curve, though single readings can be large or run the other way.

SMILES | HCMV antiviral | HCV inh | CHX counter | Pf growth 48h | Pf growth 96h | Shiga toxin inh
COc1ccccc1NC(=O)CSc1nn2c(=O)c(C)nnc2s1 | -27 | 10% | 7 | 14% | ? | -8
COc1cc2nc(SCC(=O)Nc3cccc(C)c3)n3nc(CCn4c(C)nc5ccccc54)nc3c2cc1OC | -10 | · | · | · | · | ·
CCc1ccc(/C=C2/SC(=S)N(CCC(=O)NCCCN3CCOCC3)C2=O)cc1 | ? | -27% | 48* | ? | ? | 91*
Nc1ncnc2c1nc(Sc1ccc(Cl)cc1)n2[C@@H]1O[C@@H]2COP(=O)(O)O[C@H]2[C@H]1O | 18 | -1% | · | · | · | ·
CCOP(=O)(OCC)/C(C#N)=C/c1c[nH]c2ccccc12 | -10 | ? | -2 | ? | ? | 7
O.O.[Mn].[Mn].[Mn].[OH-].[OH-] | · | · | -6 | · | · | -4
Cc1nc(OCc2c(C)noc2C)c2ccccc2n1 | 1 | 13% | -1 | -20% | 3% | 8
C=CCOn1c(=O)c(-c2ccc(F)cc2)[n+]([O-])c2ccccc21 | -31 | 9% | -1 | 36% | 29% | 7
Cc1ccc(S(=O)(=O)N2CCCCC2)cc1NC(=O)c1ccc2c(=O)n3c(nc2c1)CCCCC3 | -38 | 11µM* | -4 | -14% | ? | -9
CCOC(=O)c1c(C)oc2nc(C)nc(NCCCN3CCN(c4cccc(C)c4)C(C)C3)c12 (stereo unspecified) | -1 | · | · | · | · | ·
COC(=O)c1cccc(C23CC4(C2)[C@H](CN(CC2CCCCC2)[C@@H]4c2ccccc2)C3c2ccccc2)c1 (stereo partly specified) | 21 | -14%[8.37 µM] | -7 | 10µM* | 4.1µM* | 16
Cc1ccc(OCCNC(=O)/C=C/c2ccco2)cc1C | -2 | -19% | 10 | 14% | -55% | 78*
CCN1CCN(CCCNC(=O)c2cc3c(s2)-c2ccccc2OC3)CC1 | -108*! | 7.1µM* | 3 | ? | ? | 4
CCc1cccc(C)c1NC(=O)c1cc(-c2ccncc2)nc2ccccc12 | -12 | ? | · | 10µM* | 9.3µM* | ·
COc1ccc(CCNC(=O)CCCCn2c(=O)c3ccccc3n(CC(=O)Nc3ccccc3C)c2=O)cc1OC | 14 | · | · | · | · | ·
CSc1ccc(/C=C/c2cc(=O)c3ccccc3[nH]2)cc1 | -25 | ? | 15* | 1.9µM* | -6% | 74*
COc1ccc(OC)c(-c2cc(C(=O)Nc3cnn(Cc4ccc(Cl)cc4Cl)c3)no2)c1 | -19 | · | · | · | · | ·
CCOc1ccc(-c2cc(C(=O)N3CCN(C)CC3)c3ccccc3n2)cc1 | 107 | -12% | 38* | 154% | · | 50*
COc1ccc(N(C(=O)CNC(=O)c2ccco2)C(C(=O)NCC2CCCO2)c2ccc(OC)c(OC)c2)cc1 (stereo unspecified) | 50 | -2% | 0 | -30% | -10% | 10
Cc1cccc(NC(=O)C(=O)c2cc(C)n(-c3ccccc3)c2C)c1C | -18 | · | · | · | · | ·
O=C(Cc1ccc([N+](=O)[O-])cc1)OCc1ccc([N+](=O)[O-])cc1 | 11 | 16% | -2 | ? | 6% | -3
COc1cc(C[C@@H]2C(=O)OC[C@H]2Cc2ccc(OC)c(OC)c2)ccc1O | -90* | ? | · | -12% | 31% | ·
Cc1ccc(CSc2nnc(-c3cccc(S(=O)(=O)N4CCOCC4)c3)n2C2CCCC2)cc1 | ? | ? | 6 | 9.3µM* | 8.3µM* | -5
Cc1cc(NC(=O)CCN2C(=O)c3ccccc3C2=O)no1 | 11 | 8% | 5 | ? | ? | -3
Cc1ccccc1CCN(C(=O)Cn1nnc2ccccc21)C(C(=O)NC(C)(C)C)c1ccsc1 (stereo unspecified) | 0 | 4% | 11 | ? | 1.2µM* | -5
SMILES | HCMV antiviral | HCV inh | CHX counter | Pf growth 48h | Pf growth 96h | Shiga toxin inh
Cc1cccc(CN2C(=O)c3ccccc3Sc3ccc(C(=O)NCc4ccco4)cc32)c1 | -73* | · | · | · | · | ·
Cc1ccc(C=Nc2ccccc2C(N)=O)s1 | -4 | -21% | 13 | 10% | 51% | -3
COc1ccc(C)cc1NC(=O)CN(Cc1nnc(-c2ccc(Cl)cc2)o1)C1CCCC1 | -8 | 7.9µM* | 13* | 10µM* | ? | 15
CN1CCN(c2ccc(-c3nc(-c4ccccc4)no3)cc2[N+](=O)[O-])CC1 | -99* | · | · | · | · | ·
CCOc1ccc(-c2cc(C(=O)NCCCN3CCOCC3)c3ccccc3n2)cc1 | 0 | ? | 23* | -5% | ? | 40
CC(OC(=O)c1ccc(Cl)c(S(N)(=O)=O)c1)C(=O)NCC1CCCCC1 (stereo unspecified) | -87* | ? | · | 2% | 0% | ·
CCCn1c(N)c(C(=O)CSc2nc3ncc(Cl)cc3[nH]2)c(=O)[nH]c1=O | 126 | -18% | · | 10% | ? | ·
CC1Sc2ccc(S(=O)(=O)N3CCC(C(=O)N(C)Cc4ccccc4)CC3)cc2NC1=O (stereo unspecified) | -64* | ? | -2 | 9.3µM* | 5.9µM* | 10
O=[N+]([O-])c1cccc(NC(=S)N2CCc3ccccc32)c1 | -12 | ? | 32* | 9% | ? | 58*
Cc1cc(C)cc(NC(=O)CSc2nnc(-c3ccc(S(=O)(=O)N4CCCC4)cc3)o2)c1 | -11 | -13% | -3 | ? | 5.2µM* | -3
CN1CCN(Cc2cc(=O)oc3cc4c(cc23)CCC4)CC1 | 2 | ? | -1 | · | 10% | 4
Cc1nnc(SCc2ccccc2CSc2nnc(C)s2)s1 | 8 | 2% | 49* | -3% | 61% | -10
O=C(N[C@H]1CC[C@@]23CCCN2C(=O)CCC[C@H]3[C@H]1Cc1ccccc1)C(c1ccccc1)c1ccccc1 | -18 | · | · | · | · | ·
CCOc1cnn(-c2cc(Oc3ccc(C)cc3)ncn2)c(=O)c1Cl | 1 | -6% | -3 | · | ? | -2
Cc1ccc(NNC(=O)c2ccno2)c(C)c1 | -15 | ? | -2 | 4% | ? | 20
CC1=C(N2CC2)C(=O)C(CO)=C(N2CC2)C1=O | -97* | ? | · | · | · | ·
O=C(N/N=C/c1cccc(F)c1)NC1CCCCC1 | 26 | ? | 19* | 66% | 0% | 20
C/C(=N\NC(=O)c1nn(C)cc1Br)c1ccncc1 | -14 | 41% | 55* | 35% | 34% | 92*
CCOC(=O)CNC(=O)c1ccc(C)cc1 | 0 | -8% | 19 | 78% | · | 5
